Here are results for 16 compounds from PubChem BioAssay.

For orientation: inhibition means how much of the control response was suppressed.

Assay [1] relates to TRPC4 beta (transient receptor potential cation channel C4), mouse. Nature of the assay: TRPC4 cation channel opening, retest – cell-based, Fluo4 calcium, HEK293 TRPC4beta/mu-opioid, duplicates, 10 µM, confirmation (AID 2426;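 active = fluorescence ratio normalized to control raised more than 50% in primary screen plus both repeat runs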). Particulars: Fluo4 calcium fluorescence, at 10 µM; stronger effect = higher value.
In assay [2] the test system is transient receptor potential cation channel C4 beta (TRPC4), mouse. Kind of assay: TRPC4 cation channel opening, second retest – cell-based, second round, Fluo4, HEK293 TRPC4beta/mu-opioid, 1 µM, confirmation (AID 2461;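 active = primary screen active and over 50% activation in each of two duplicate runs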). Particulars: Fluo4 calcium fluorescence, at 1 µM; stronger effect = higher value.
For assay [3], the system named is TRPC4 (transient receptor potential cation channel C4 beta), mouse. Kind of assay: potentiation of DAMGO EC20 TRPC4 response – cell-based, second round, Fluo-4, HEK293 TRPC4beta/mu-opioid, 1 µM, confirmation (AID 2554;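 active = primary screen hit whose fluorescence ratio, in both repeats, exceeds the weak agonist control mean by 3 SD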). The following applies: DAMGO EC20, Fluo-4 calcium flux, at 1 µM; stronger effect = higher value.
In assay [4] the test system is TRPC4 beta (transient receptor potential cation channel C4), mouse. Kind of assay: potentiation of DAMGO EC20 TRPC4 response – cell-based, Fluo-4, HEK293 TRPC4beta/mu-opioid, confirmation (AID 2555;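 active = primary screen hit whose calcium fluorescence ratio, in both repeats, exceeds the weak agonist control mean by 3 SD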). Particulars: DAMGO EC20, Fluo-4 calcium flux, at 10 µM; stronger effect = higher value.
For assay [5], the target named is Short transient receptor potential channel 4 (Mus musculus) (UniProt Q9QUQ5). Nature of the assay: blockers of DAMGO-evoked TRPC4 calcium flux – cell-based, Fluo4, HEK293 TRPC4beta/mu-opioid, confirmation (AID 2636;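 active = calcium signal cut by more than 3 SD below the full-agonist control yet still positive, in both repeats and the earlier primary screen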). The following applies: at 10 µM; stronger effect = higher value.
Sequence of Short transient receptor potential channel 4 (Mus musculus) (Q9QUQ5 whole entry, looked up): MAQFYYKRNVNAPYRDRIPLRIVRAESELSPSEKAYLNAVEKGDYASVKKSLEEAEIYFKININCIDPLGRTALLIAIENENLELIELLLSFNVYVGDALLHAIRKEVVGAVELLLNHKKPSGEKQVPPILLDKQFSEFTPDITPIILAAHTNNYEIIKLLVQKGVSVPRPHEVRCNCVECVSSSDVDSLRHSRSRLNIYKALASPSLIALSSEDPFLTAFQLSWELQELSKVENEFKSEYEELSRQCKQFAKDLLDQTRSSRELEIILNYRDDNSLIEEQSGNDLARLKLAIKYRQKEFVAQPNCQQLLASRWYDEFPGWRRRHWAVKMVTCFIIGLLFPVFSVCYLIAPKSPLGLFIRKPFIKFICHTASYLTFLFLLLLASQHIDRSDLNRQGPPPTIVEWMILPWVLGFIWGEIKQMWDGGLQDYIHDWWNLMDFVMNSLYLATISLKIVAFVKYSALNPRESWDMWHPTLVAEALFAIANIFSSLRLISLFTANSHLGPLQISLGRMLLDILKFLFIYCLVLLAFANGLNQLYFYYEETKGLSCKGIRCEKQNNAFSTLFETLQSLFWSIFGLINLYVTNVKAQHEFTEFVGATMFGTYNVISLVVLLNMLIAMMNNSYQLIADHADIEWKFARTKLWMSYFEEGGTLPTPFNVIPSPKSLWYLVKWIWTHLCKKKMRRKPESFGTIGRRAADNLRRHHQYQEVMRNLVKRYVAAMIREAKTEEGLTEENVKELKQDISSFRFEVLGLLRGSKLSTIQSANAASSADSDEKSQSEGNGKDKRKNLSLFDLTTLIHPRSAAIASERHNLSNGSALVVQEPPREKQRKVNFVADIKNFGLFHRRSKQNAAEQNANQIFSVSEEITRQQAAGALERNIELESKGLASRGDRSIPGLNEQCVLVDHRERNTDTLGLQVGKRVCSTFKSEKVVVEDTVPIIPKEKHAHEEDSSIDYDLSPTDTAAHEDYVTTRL
The target is the same in assay [6]. Kind of assay: blockers of DAMGO-evoked TRPC4 calcium flux – cell-based, second round, Fluo4, HEK293 TRPC4beta/mu-opioid, 1 µM, confirmation (AID 2637;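 active = calcium signal ratio cut to more than 3 SD under the fully stimulated control mean yet still positive, in both repeats and the primary screen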;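 for inhibition: percent of integrated ratio relative to wells lacking test compound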). The following applies: at 1 µM; stronger effect = higher value.
For assay [7] the target is unchanged. Kind of assay: calcium entry via TRPC4 opening agents – cell-based, HEK293 TRPC4/mu-opioid, Fluo-4 calcium, dose response (AID 434937;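 active = primary screen activator hit with a dose response curve and TRPC4 channel activation at any tested dose; inactive = no activation, no dose response, or not a primary hit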).
Assay [8] has the same target. Kind of assay: potentiation of DAMGO-evoked TRPC4 calcium signal – cell-based, HEK293 TRPC4/mu-opioid, Fluo-4 calcium, EC20 DAMGO, dose response (AID 434941;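 active = earlier screen potentiator hit that boosts the TRPC4 ion channel at some dose, with a dose response; inactive = no potentiation, no dose response, or not a prior hit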;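 note: calcium entry triggered by an EC20 dose of DAMGO at the co-expressed mu-opioid receptor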).
Assay [9] shares this target. Nature of the assay: block of DAMGO-driven TRPC4 calcium entry – cell-based, HEK293 TRPC4/mu-opioid, Fluo-4 calcium, dose response (AID 434942;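 active = primary screen inhibitor hit that blocks the TRPC4 channel at some tested dose, yielding a dose curve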).
For assay [10], the target named is Short transient receptor potential channel 6 (Mus musculus) (UniProt Q61143). Kind of assay: TRPC6 blockade by TRPC4 inhibitor hits – cell-based, HEK293, membrane potential dye, duplicate, selectivity assay for TRPC4 inhibitor project, confirmation (AID 434948;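 active = active in primary screen and both duplicates, each dropping signal beyond three positive-control SD with fluorescence still positive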). Particulars: HEK293 TRPC6, membrane potential dye fluorescence, at 10 µM, stimulated with maximal-effect acetylcholine; stronger effect = higher value.
Sequence of Short transient receptor potential channel 6 (Mus musculus) (Q61143 whole entry, looked up): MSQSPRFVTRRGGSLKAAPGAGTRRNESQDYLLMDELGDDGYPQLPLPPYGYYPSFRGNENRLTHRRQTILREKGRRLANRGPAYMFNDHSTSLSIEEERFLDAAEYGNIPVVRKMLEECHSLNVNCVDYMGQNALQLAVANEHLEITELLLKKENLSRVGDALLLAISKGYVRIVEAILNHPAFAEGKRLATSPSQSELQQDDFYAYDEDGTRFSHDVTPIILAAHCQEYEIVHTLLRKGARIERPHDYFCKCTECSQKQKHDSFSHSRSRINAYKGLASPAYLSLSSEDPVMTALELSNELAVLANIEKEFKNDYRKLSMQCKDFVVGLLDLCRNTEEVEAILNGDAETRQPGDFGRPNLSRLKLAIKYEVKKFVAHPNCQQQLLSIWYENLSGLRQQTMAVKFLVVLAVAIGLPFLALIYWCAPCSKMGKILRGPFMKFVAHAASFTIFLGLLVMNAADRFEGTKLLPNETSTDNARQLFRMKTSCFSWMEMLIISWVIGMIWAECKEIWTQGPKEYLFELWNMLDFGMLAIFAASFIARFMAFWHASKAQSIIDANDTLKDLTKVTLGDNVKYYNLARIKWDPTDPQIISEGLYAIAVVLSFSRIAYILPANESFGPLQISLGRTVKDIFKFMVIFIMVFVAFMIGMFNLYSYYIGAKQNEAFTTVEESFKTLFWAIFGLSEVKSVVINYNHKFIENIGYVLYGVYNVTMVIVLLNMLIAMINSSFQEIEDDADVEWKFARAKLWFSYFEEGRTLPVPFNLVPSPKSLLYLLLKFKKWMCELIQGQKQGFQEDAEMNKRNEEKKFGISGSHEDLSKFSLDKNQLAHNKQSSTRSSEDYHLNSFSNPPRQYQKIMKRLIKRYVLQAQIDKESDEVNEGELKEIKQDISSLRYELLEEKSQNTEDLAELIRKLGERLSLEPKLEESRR

Assay [11] has the same target. Nature of the assay: TRPC6 opening by TRPC4 activator hits – cell-based, HEK293, membrane potential dye, duplicate, selectivity assay for TRPC4 activator project, confirmation (AID 434950;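 active = membrane potential signal rise above negative control mean plus 3 SD in both duplicates, also active in the earlier TRPC4 screen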). Particulars: HEK293 TRPC6, membrane potential fluorescence, at 10 µM; activation: stronger effect = higher value; outcome: activation.
Assay [12] has the same target. Kind of assay: positive modulators of mouse TRPC6 channel – HEK293 cells, membrane potential dye, duplicate, selectivity assay for TRPC4 potentiator project, confirmation (AID 434952). Particulars: HEK293 TRPC6, membrane potential dye fluorescence, at 10 µM, maximal acetylcholine added after compound; stronger effect = higher value.
Assay [13] has as its target Short transient receptor potential channel 4 (Mus musculus) (UniProt Q9QUQ5). Kind of assay: calcium flux activators in TRPC4/5HT1a cells, counter-screen for TRPC4 activator project, cell-based, second counter screen, HEK293 TRPC4/5HT1a, Fluo-4 (AID 434977;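 active = calcium signal rise above buffer-control mean plus 5 SD in both duplicates, and also a hit in the primary screen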). The following applies: Fluo-4 calcium flux, at 10 µM; stronger effect = higher value.
Assay [14] in a line: serotonin-gated TRPC4 signal block – cell-based, second counter screen, HEK293 TRPC4/5HT1a, Fluo-4, counter-screen for TRPC4 inhibitor project, confirmation (AID 434978;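 active = primary screen active whose calcium signal fell more than 3 SD beyond the full-serotonin control mean in both duplicate plates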;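 for outcome: serotonin given first at submaximal then at maximal dose after compound preincubation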). Particulars: Fluo-4 calcium flux, at 10 µM, serotonin added to trigger calcium flux; stronger effect = higher value.
The subject of assay [15] is TRPC4 (mouse), co-expressed with 5HT1a in HEK293. Nature of the assay: enhancement of serotonin-evoked TRPC4 response – cell-based, second counter screen, HEK293 TRPC4/5HT1a, Fluo-4, counter-screen for TRPC4 potentiator project, confirmation (AID 434979;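 active = signal rise over 3 SD above mean of control wells given weak agonist, in both repeats and first screen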). Particulars: Fluo-4 calcium flux, at 10 µM, serotonin added at its EC20 dose; stronger effect = higher value. (A counterscreen serves to expose hits that act by an unwanted route or on another target.)

The nature of assay [16]: nonspecific calcium rise without TRPC4 – cell-based, HEK293 mu-opioid receptor line, counter-screen for TRPC4 activator project, confirmation (AID 449723;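 active = hit in primary screen, with calcium signal over 5 SD above buffer well mean in both duplicates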;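 note: counter screen cells carry the mu-opioid receptor alone and lack TRPC4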). The following applies: HEK293 mu-opioid cells, Fluo-4 calcium fluorescence, at 10 µM; stronger effect = higher value.
The nature of assay [17]: nonspecific potentiation of DAMGO calcium response – cell-based, HEK293 mu-opioid receptor line, counter-screen for TRPC4 allosteric potentiator project, confirmation (AID 449724;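 active = calcium signal rise more than 3 SD above the low-dose agonist control mean, in both duplicate plates and the primary screen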;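 note: HEK293 cells carrying mu-opioid receptor only with no TRPC4 channel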). The following applies: HEK293 mu-opioid receptor cells, Fluo-4 calcium flux, at 10 µM, compound added before EC20 DAMGO stimulus; stronger effect = higher value.
Assay [18] can be described thus: parental CHO-K1 cell activation, no KCNQ2 – FluxOR thallium flux, duplicate, counter-screen for KCNQ2 potentiator project, confirmation (AID 2282;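 active = signal rise of at least 3 SD above the untreated control mean, in both duplicate wells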;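 note: counter screen of KCNQ2 potentiator hits so any rise reflects channel-independent effects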). Particulars: parental CHO-K1 cells, FluxOR thallium flux fluorescence; at 10 µM; stronger effect = higher value; zero = vehicle mean+3SD, 100% = vehicle-minus-blank window.

Unmarked numbers belong to inactive results. For some of these results: Potency and affinity values are given separately. Some of the results follow. The source made the active and inactive calls.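 Rule for the calls, unless noted: active = compound raising the membrane signal above positive-control mean plus 3 SD in both repeats, and a primary screen hit; inactive = the rest.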

Consider `c1coc(CN=C2NC(=NCc3ccco3)c3ccccc32)c1`, for which the outcome in [1], in assay [2], in assay [3], in assay [4], in [7] and in assay [8] was inactive. The result in [9], in assay [11], in assay [12], in assay [13], in assay [15] and in assay [16] was inactive. Besides, the outcome in assay [17] was inactive. Further, the inhibition in [5] is 98% (active); in assay [6], 49% (active); in assay [10], 47.5% (active); in assay [14] it was 35.3% (active).

As for `CCCCOc1ccc(CSC(=N)N)cc1[N+](=O)[O-]`, the result in assay [1], in assay [2], in assay [3], in assay [4], in assay [5] and in assay [6] was inactive. Also, the outcome in [7], in assay [8], in [9], in [10], in assay [11] and in assay [12] was inactive. In addition, the outcome in assay [13], in [14], in assay [16] and in [17] was inactive. The potentiation in [15] was 22.3% (active).

Turning to `Cc1ccc(C)c(N2CCN(CCCNC(=O)CCn3c(=O)c4cccn4c4cccnc43)CC2)c1`, the result in [1], in assay [2], in assay [3], in [4], in assay [5] and in [6] was inactive. In addition, the outcome in assay [7], in [8], in assay [9], in assay [10], in [11] and in [12] was inactive. Moreover, the outcome in [13], in [14], in [15], in assay [16] and in assay [17] was inactive.

Regarding `CC(=O)NNC(=O)c1csc(Cc2c(Cl)sc3ccc(Cl)cc23)n1`, the activity increase over 3SD of controls in assay [18] is 26.3% (active).

`O=C(c1ccncc1)N1c2ccccc2Sc2ccccc21`: the result in assay [1], in assay [2], in assay [3], in assay [4], in assay [5] and in [6] was inactive. The result in assay [7], in [8], in assay [9], in [10], in assay [11] and in assay [12] was inactive. In addition, the outcome in assay [13], in assay [14], in assay [15], in assay [16] and in assay [17] was inactive.

Take `COc1cc2nc(=S)n3[nH]c(CCn4nc(C)cc4C)nc3c2cc1OC`: the result in assay [1], in [2], in [3], in [4], in assay [5] and in assay [6] was inactive. Moreover, the result in [7], in assay [8], in assay [9], in assay [10], in [11] and in [12] was inactive. In addition, the result in assay [13], in [14], in assay [15], in [16] and in [17] was inactive.

For the compound `Cc1ccc(/C=C/C(=O)NC2CCCCCCC2)o1`, the result in [1], in assay [2], in assay [3], in [5], in assay [6] and in assay [7] was inactive. For the same compound, the result in assay [8], in assay [9], in assay [10], in assay [11], in [12] and in [13] was inactive. Also, the result in assay [14], in assay [16] and in assay [17] was inactive. The potentiation was 16% (active) in [4] and 19.1% (active) in assay [15].

On to `Cc1cc(C(=O)OCC(=O)Nc2ccc(F)c(F)c2)c(C)o1`, for which the activity increase over 3SD of controls in [18] is -17.5%.

For the compound `Oc1c(Cl)cc(Cl)c(Cl)c1Cc1c(O)c(Cl)cc(Cl)c1Cl`, the activity increase over 3SD of controls in [18] is 45% (active).

On to `Cc1ccc(NC(=O)c2cccs2)cc1`, for which the outcome in [1], in assay [2], in assay [3], in assay [4], in assay [5] and in [6] was inactive. For the same compound, the outcome in assay [7], in assay [8], in assay [9], in [10], in [11] and in assay [12] was inactive. The result in assay [13], in assay [14], in [15], in assay [16] and in [17] was inactive.

Regarding `Clc1ccc(N=C2SCC3CCCCN23)cc1` (stereo not drawn), the outcome in [1], in assay [2], in assay [3], in assay [5], in assay [6] and in [7] was inactive. In addition, the result in [8], in assay [9], in assay [10], in assay [11], in assay [12] and in [13] was inactive. Moreover, the result in assay [14], in assay [16] and in [17] was inactive. Also, the potentiation is 10% (active) in assay [4] and 35.2% (active) in assay [15].

For the compound `CCn1c(CN2CCN(C(c3ccccc3)c3ccccc3)CC2)nc2c1c(=O)n(C)c(=O)n2C`, the result in assay [1], in assay [2], in [3], in assay [4], in assay [5] and in [6] was inactive. Moreover, the outcome in assay [7], in assay [8], in assay [9], in assay [10], in [11] and in assay [12] was inactive. Also, the outcome in assay [13], in assay [14], in assay [16] and in assay [17] was inactive. The potentiation in assay [15] was 18.4% (active).

Regarding `Cc1cc(C)cc(NC(=O)c2nnn(Cc3cc(C)ccc3C)c2N)c1`, the outcome in assay [1], in assay [2], in assay [3], in [5], in assay [6] and in assay [7] was inactive. Further, the result in assay [8], in assay [9], in assay [10], in assay [11], in assay [12] and in assay [13] was inactive. For the same compound, the outcome in assay [14], in [16] and in [17] was inactive. Also, the figures for the potentiation in assay [4] and in assay [15] were 16% (active) and 27.4% (active), respectively.

`O=[N+]([O-])c1cc(Cl)cc(/C=N/NC(=S)Nc2ccc(S(=O)(=O)N3CCOCC3)cc2)c1O`: the outcome in [1], in assay [2], in [3], in [5], in [6] and in assay [7] was inactive. For the same compound, the outcome in assay [8], in assay [9], in assay [10], in assay [11], in [12] and in assay [13] was inactive. Besides, the outcome in [14], in assay [16] and in [17] was inactive. The potentiation in assay [4] is 15% (active); in assay [15], 10.1% (active).

Turning to `CN(C)CCCSc1nc(-c2ccccc2)nc2c1CCC2`, the outcome in [1], in [2], in [4], in assay [5], in assay [6] and in [7] was inactive. Further, the result in assay [8], in [9], in assay [10], in [11], in assay [12] and in assay [13] was inactive. In addition, the result in assay [14], in [15], in assay [16] and in [17] was inactive. Also, the potentiation in assay [3] is 8% (active).

Consider `Fc1cc(F)c2nc(Nc3nc4c(F)cccc4s3)sc2c1`, for which, in assay [18], the activity increase over 3SD of controls is -5.6%.
